Experimental data from PubChem BioAssay (NCATS).
Records with an inconclusive call do not appear. Activity calls are given as the source filed them. Calls follow the shape of the dose curve; as a rule, active = well fitted inhibition curve with a large enough effect; inconclusive = small, poorly fitted or top-dose-only effect; inactive = flat fitted curve, though single readings scatter.

What was measured:
Experiment in all cases: qHTS profiling for inhibitors of Plasmodium falciparum proliferation (AID 504749); also: nearly all actives have a fitted effect of over 60% in size
Conditions in all cases: P. falciparum in erythrocytes, SYBR Green DNA, 72 h; series mostly up to 28.7 µM
PC26 = tested on: PC26
Procedure, shortened: (§1)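 SYBR Green fluorescence of parasite DNA, read after lysis and overnight dark incubation, measured growth over 72 h in erythrocyte culture at 0.3% parasitemia and 2.5% hematocrit. Data normalised to DMSO and 0.29 uM artemisinin, with plate-drift correction.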

PC49 = tested on: PC49
Procedure, shortened: as §1

SC27B = tested on: SC27B
Procedure, shortened: as §1

TAB109 = tested on: TAB109
Procedure, shortened: as §1

TAB113 = tested on: TAB113
Procedure, shortened: as §1

TAB165 = tested on: TAB165
Procedure, shortened: as §1

W2 = tested on: W2
Procedure, shortened: as §1

Measured: Potency

O=C(NCNC(=O)NC1C(=O)NC(=O)N1CO)NC1C(=O)NC(=O)N1CO (stereo unspecified)
inactive: all assays above

CC(N)Cc1ccc(O)cc1 (stereo unspecified)
inactive: all assays above

O=C(O)C(Cl)(Cl)Cl
inactive: all assays above
